Hits are enriched below; roughly 21% of the tested compounds scored in any of these assays.
Pf growth 96h: Primary qHTS for delayed death inhibitors of the malarial parasite plastid, 96 hour incubation. P. falciparum luciferase reporter growth, 96 h. Potency, µM (highest dose often 28.7 µM), hits mostly inhibitors. hit rate 6.9% among 320,000. AID 504834, 2011
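Parasite growth measured via integrated firefly luciferase reporter in P. falciparum. Infected erythrocytes at 2% hematocrit, 0.05% parasitemia final were treated 96 hours at 37 C under 5% CO2, and luminescence was read.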
Shiga inhibitor: A qHTS for Small Molecule Inhibitors of Shiga Toxin; Vero cells, Shiga toxin protein synthesis inhibition reporter; inhibition, % at 38.7 µM; hit rate 9.2% among 290,000; in the data active = inhibition mostly above about 28%, no sharp cut-off; inactive = mostly below about 43%
Cycloheximide cs: Cycloheximide Counterscreen for Small Molecule Inhibitors of Shiga Toxin; hit rate 12% among 300,000; cell reporter, cycloheximide protein synthesis inhibition counterscreen; max response, %; in the data active = max response mostly above about 13%, no sharp cut-off; inactive = mostly below about 14%; note: read at 38.3 µM for the half of the compounds with a filed dose
Pf growth 48h: Primary qHTS for delayed death inhibitors of the malarial parasite plastid, 48 hour incubation | Potency, µM (top dose mostly 28.7 µM), hits mostly inhibitors | AID 504832, 2011 | P. falciparum luciferase growth in erythrocytes, 48 h | hit rate 5.9% among 310,000
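Cell-based growth assay: transgenic P. falciparum expressing firefly luciferase, cultured in red cells within RPMI 1640 containing 0.5% w/v Albumax, 24 mM bicarbonate and gentamycin. A drop in luciferase activity indicates inhibition.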
A number is an active result; - = inactive; ? = inconclusive; . = no result given; [ ] = remark or other dose. Unless noted, calls come from the whole dose curve; as a rule, active = well fitted inhibition curve with a large enough effect; inconclusive = small, poorly fitted or top-dose-only effect, or another doubt; inactive = no such curve, though single readings can be large or run the other way.

SMILES	Pf growth 96h	Shiga inhibitor	Cycloheximide cs	Pf growth 48h
COc1ccc(-c2[nH]ncc2CN2CCSCC2)c(OC)c1	12µM	-	-	-
CCOC(=O)/C(C#N)=C/C=C1\C=Cc2ccccc2N1CC	?	-	-	?
CCN(CC)S(=O)(=O)c1ccc(/C=C/C(=O)OCC(=O)N(C)C)cc1	-	-	-	-
O=C(O)c1c2c(nc3ccccc13)CCCCC2	?	-	-	-
COC(=O)C(NC(=O)CCc1c(C)nc2c(c(C)nn2-c2ccccc2)c1C)C(C)C (stereo not given)	-	-	-	6.6µM
CC(=O)Nc1ccc(NC(=O)CSc2ccc(-c3ccc4c(c3)OCO4)nn2)cc1	-	-	-	-
CCOC(=O)c1cnc(SCc2nc(N)nc(Nc3ccc(C)cc3)n2)nc1N	.	-	13	?
CCCCCCN(C(=O)CCl)c1ccccc1	?	-	-	?
O=C(CNS(=O)(=O)c1ccccc1)N1CCc2ccccc2C1	-	.	35	-
CC1(C)CC(=O)c2sc(NS(=O)(=O)c3ccc(F)cc3)nc2C1	?	-	-	-
CCOc1ccc(S(=O)(=O)NNC(=O)c2cc3ccccc3o2)cc1	?	-	-	-
CS(=O)(=O)N1CCN(c2ccc(NC(=O)c3ccc(Br)o3)cc2)CC1	-	110	43	-
Cc1cccc(C(=O)N/N=C/c2ccoc2)c1	-	78	36	-
N=c1sccn1CC(=O)NC(c1ccccc1)c1ccccc1	-	-	-	-
N=c1c(C(=O)NCC2CCCO2)cc2c(=O)n3ccccc3nc2n1Cc1ccc(F)cc1 (stereo not given)	?	-	-	?
CCc1ccccc1NC(=O)N1CCC(NC(=O)C(Cc2ccc(OC)c(OC)c2)NC(C)=O)CC1 (stereo not given)	12µM	-	-	?
CC(=O)c1ccc(OCc2cc(C(=O)NCCN3CCCC(O)C3)no2)cc1 (stereo not given)	-	-	-	-
CCC(=O)n1nc(-c2ccco2)nc1SCc1ccccc1	-[5.75 µM]	32	35	-
C=CCn1c(O)c(/C(CC)=N/NC(=S)Nc2ccccc2)c(=O)[nH]c1=O	-	63.4	35.1	-
CC[C@H](C)[C@H](NC(=O)[C@H](CCC(=O)O)NC(=O)[C@H](CC(N)=O)NC(=O)[C@@H](N)[C@@H](C)O)C(=O)N[C@H](C(=O)N[C@@H](CCC(=O)O)C(=O)N[C@@H](CCC(=O)O)C(=O)N[C@@H](CCC(N)=O)C(=O)N[C@@H](Cc1ccc(O)cc1)C(=O)N[C@H](C(=O)N1CCC[C@H]1C(=O)N[C@@H](CCC(N)=O)C(=O)N[C@@H](CO)C(=O)N[C@@H](CC(C)C)C(=O)N[C@@H](C)C(=O)N[C@H](C(=O)N[C@@H](CC(C)C)C(=O)N[C@@H](CCC(=O)O)C(=O)N[C@@H](CO)C(=O)N[C@H](C(=O)N[C@@H](Cc1ccccc1)C(=O)N[C@@H](CCC(N)=O)C(=O)N[C@@H](CCC(=O)O)C(=O)N[C@@H](CC(C)C)C(=O)NCC(=O)N[C@@H](CCCCN)C(=O)N[C@@H](CC(C)C)C(=O)N[C@H](C(=O)NCC(=O)N1CCC[C@H]1C(=O)N[C@@H](CC(N)=O)C(=O)N[C@@H](CO)C(=O)N[C@@H](CCC(N)=O)C(=O)O)[C@@H](C)O)C(C)C)[C@@H](C)O)[C@@H](C)O)C(C)C	.	-	-	.
COc1cc(OC)c(C2CC(=O)N3CN(c4ccc(C)cc4)CSC3=C2C#N)cc1OC (stereo not given)	-	41	-	-
Cn1c(-c2ccccc2)cnc1NCc1cccc([N+](=O)[O-])c1	-	-	-	-
CCc1ccc(NC(=O)NCc2cccnc2)cc1	?	-	27	-
COc1ccccc1-n1c(SCC(=O)NC(C)(C)C)nc(O)cc1=O	-	-	-	2.3µM
C/C(=N\NC(=O)c1ccc2c(c1)OCO2)c1cccnc1	-	90	37	-
SMILES	Pf growth 96h	Shiga inhibitor	Cycloheximide cs	Pf growth 48h
CCN(CC)CC#CCC(C)(c1ccccc1)c1ccccc1	6.6µM	-	-	12µM
S=c1[nH]nc(-c2cccc3ccccc23)n1-c1cccnc1	-	-	-	-
Cc1oc2c(c1C(=O)NCCO)CCCC2	0.013µM	-	-	.
COc1ccc2nc(NC(=O)c3cc(C)oc3C)sc2c1	-	36	18	-
COc1cc2nc(N(C)C)nc(N)c2cc1OC	-	-	-	?
CCOC(=O)Cn1nc(C)c(NC(=O)c2ccc(Br)o2)c1C	?	-	-	-
c1ccc2c(c1)[nH]c1c(N3CCCC3)ncnc12	2.6µM	-	-	?
CN(C)CCn1c(=O)n(Cc2ccccc2)c(=O)c2c3c(sc21)CCCCC3	?	-	-	-
O=C(c1cccnc1)N1CCc2ccccc21	-	-	-	-
Cn1c(N)c(Sc2ccc(F)cc2)c(=O)n(C)c1=O	-	-	-	-
COc1cc(/C=N/NC(=O)COc2ccc([N+](=O)[O-])cc2)ccc1OCC(=O)N1CCOCC1	-	-	-	?
CCn1cc(Cl)c(C(=O)NNC(=O)CCn2ccc([N+](=O)[O-])n2)n1	-	-	-	-
Cc1c(NC(=O)c2ccco2)cccc1C(=O)NN1C(=O)c2ccccc2C1=O	15µM	-	-	-
Cc1c(C(=O)c2ccc(F)cc2)c2ccccn2c1CCc1ccccn1	4.1µM	-	-	-
O=C1C=C(c2ccccc2)C(O)(c2ccccc2)C1 (stereo not given)	-	-	-	-
O=C(Nc1c2c(nn1-c1ccc(F)cc1)CS(=O)(=O)C2)C1CCCC1	10.4µM	-	-	-
O=C(COC(=O)c1cccs1)NCc1ccco1	?	-	-	-
COc1ccccc1NS(=O)(=O)c1cccc(C(=O)N/N=C/c2ccc3c(c2)OCCO3)c1	-	53	28	-
C=CCOc1ccc(C2C(C(=O)c3ccco3)=C(O)C(=O)N2c2nnc(C)s2)cc1 (stereo not given)	-	71	23	-
Cc1ccc(C(=O)N/N=C/c2ccc(OC(=O)c3ccccc3Cl)cc2)cn1	?	-	13.7	-
O=[N+]([O-])c1ccc(-c2csc(Nc3ccccc3)[n+]2Cc2ccccc2)cc1	?	29	33	5.2µM
O=C(NC(=S)Nc1cccc(Cl)c1Cl)C1CC1	-	-	-	12µM
COc1ccc(N2CC(O)=C(c3nc(-c4ccc(F)cc4)cs3)C2=N)cc1	?	-	-	-
Fc1cccc(/C=C2\CCCC3=C2NC(=S)NC3c2cccc(F)c2)c1 (stereo not given)	4.1µM	-	-	2.6µM
CCc1cc2c3c(c1)C1(C(=O)N3C(C)(C)C=C2C)C(C#N)=C(N)Oc2[nH]c(=O)[nH]c(=O)c21 (stereo not given)	-	-	-	?
SMILES	Pf growth 96h	Shiga inhibitor	Cycloheximide cs	Pf growth 48h
COC1C(OC(=O)/C=C/C=C/C=C/C=C/C(=O)O)CCC2(CO2)C1C1(C)OC1CC=C(C)C (stereo not given)	?	.	.	0.0038µM
CC(C)(C)c1ccc(S(=O)(=O)N2CCN(c3ccccn3)CC2)cc1	-	-	-	-
O=C(NCCc1nc2ccccc2n1CCOc1ccc(Cl)cc1)C1CCCCC1	.	-	-	.
COC(OC)c1ccc(C#N)c(SCc2ccc(C)cc2)n1	?	-	-	-
O=C(NC1CCCCC1)c1ccc(CNc2nc(=S)[nH]c3ccccc23)cc1	?	-	-	?
O=C(c1cc(C2CC2)on1)N1CCN(c2ccc(F)cc2)CC1	-	-	-	-
O=C1CCC/C(=N/NC(=O)C2CCN(S(=O)(=O)c3cccs3)CC2)C1	-	-	-	-
O=S(=O)(Nc1cccnc1)c1cccc2ccccc12	.	-	-	.
O=C(CCC(=O)N1CCN(S(=O)(=O)c2ccccc2Cl)CC1)c1ccccc1	?	.	.	-
Clc1ccccc1CN1CCN(/N=C/C=C/c2ccco2)CC1	-	58.1	26.4	-
O=[N+]([O-])c1ccccc1/C=N\N1CCN(Cc2ccccc2Cl)CC1	-	-	15.6	-
CC(NCCC(c1ccccc1)c1ccccc1)c1ccccc1 (stereo not given)	11µM	-	-	13µM

Bioassay records: PubChem BioAssay, National Center for Advancing Translational Sciences (NCATS)
